# Laboratory results: PubChem BioAssay (NCATS)
# Results filed as inconclusive are left out. A call without a number means that no potency is given here. Active and inactive are the calls of the source. Calls follow the shape of the dose curve; as a rule, active = well fitted cell-killing curve with a large enough effect; inconclusive = small, poorly fitted or top-dose-only effect; inactive = flat fitted curve, though single readings scatter.
# Test: Cell Viability - LYMP2-024 (AID 988);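 also: cells exposed to compound for 24 hr at 37 °C; nearly all actives have a fitted effect of over 60% in size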
# Conditions: LYMP2-024 lymphoblastoid cell viability; series mostly up to 92.2 µM
# Method in brief: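 Acute toxicity is measured as concentration-dependent loss of intracellular ATP in a human lymphoblastoid line treated 24 hours at 37 C. Luciferase luminescence quantifies ATP; AC50 values come from standard Hill-equation modelling.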
# Potency is read from the fitted curve at half-maximal effect.
row,SMILES,Potency
1,Cc1ncc([N+](=O)[O-])n1CCO,inactive
2,NNC(=O)c1ccncc1,inactive
3,O=C(N[C@H](CO)[C@H](O)c1ccc([N+](=O)[O-])cc1)C(Cl)Cl,inactive
4,Cc1noc(NS(=O)(=O)c2ccc(N)cc2)c1C,inactive
5,NC(N)=NC(N)=NCCc1ccccc1,inactive
6,COc1ccc2cc3[n+](cc2c1OC)CCc1cc2c(cc1-3)OCO2,39.8 µM (active)
7,CC[C@H](C)C(=O)O[C@H]1C[C@@H](C)C=C2C=C[C@H](C)[C@H](CC[C@@H]3C[C@@H](O)CC(=O)O3)[C@H]21,inactive
8,Cc1ccnc2c1NC(=O)c1cccnc1N2C1CC1,inactive
9,O=C(O)c1cc(=O)[nH]c(=O)[nH]1,inactive
10,C[C@]12C=CC(=O)C=C1CC[C@@H]1[C@@H]2C(=O)C[C@@]2(C)[C@H]1CC[C@]2(O)C(=O)CO,inactive
11,CCc1cc(C(N)=S)ccn1,inactive
12,Cc1nnc(NS(=O)(=O)c2ccc(N)cc2)s1,inactive
13,Cc1cc(NS(=O)(=O)c2ccc(N)cc2)no1,inactive
14,CC1=NN(c2ccccc2)C(=O)C1,inactive
15,CN(C)c1ccc(C(=C2C=CC(=[N+](C)C)C=C2)c2ccc(N(C)C)cc2)cc1,2 µM (active)
